Bioassay records: PubChem BioAssay, National Center for Advancing Translational Sciences (NCATS)
Sampled rows, rich in hits. Any-hit rate of the full collection: about 12%.
BAZ2B block: blocks human BAZ2B; Q9UIF8; AlphaScreen BAZ2B-H3K14Ac peptide displacement; Potency, µM (top dose mostly 114 µM), inactives show top-dose activity change, negative = inhibition, hits mostly inhibitors; hit rate 4.4% among 360,000; also: potency is read from the fitted curve at half-maximal effect; % is scaled to controls: 0 for no effect and ±100 for the full control effect; nearly all actives have a fitted effect of over 60% in size
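BAZ2B 50 nM plus b-H3(5-23)K14Ac 50 nM, PBS pH 7.4/0.01% Tween-20, 30 min RT; compound added (max 110 uM), 30 min RT; streptavidin donor/Ni-chelate acceptor beads 10 ug/mL final, 20 min dark; AlphaScreen read.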
HP1b binding inh: HP1-beta chromodomain-methylated histone interaction inhibition | hit rate 0.56% among 390,000 | P83916 | AlphaScreen HP1-beta / biotin-H3K9me3 peptide binding | Potency, µM (titrated, usually from 114 µM), inactives show top-dose activity change, negative = inhibition, actives largely listed as inhibitors; also: potency is read from the fitted curve at half-maximal effect; nearly all actives have a fitted effect of over 70% in size
Target sequence (P83916 whole entry, looked up): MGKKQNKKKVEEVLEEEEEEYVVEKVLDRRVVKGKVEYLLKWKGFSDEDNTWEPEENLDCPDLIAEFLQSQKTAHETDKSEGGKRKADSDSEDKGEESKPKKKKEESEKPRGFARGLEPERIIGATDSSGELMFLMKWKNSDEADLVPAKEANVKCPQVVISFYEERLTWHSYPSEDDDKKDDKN
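AlphaScreen: HP1-beta (50 nM) preformed 30 min with biotin-H3(1-18)K9me3 peptide (50 nM) in PBS pH 7.4, 0.01% Tween-20. Compound added for 30 min at RT, then streptavidin donor/nickel chelate acceptor beads (10 ug/mL) for 30 min.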
G9a block: G9a (human) methyltransferase inhibition; hit rate 8.8% among 350,000; Q96KQ7; G9a H3K9 monomethylation, AlphaScreen, 2 h; AID 504332; Potency, µM (series often up to 102 µM), without a hit: at the highest dose activity, negative = inhibition, hits mostly inhibitors; also: potency is read from the fitted curve at half-maximal effect; % is scaled to controls: 0 for no effect and ±100 for the full control effect; nearly all actives have a fitted effect of over 75% in size
Target sequence (Q96KQ7 913-1193 limits assumed): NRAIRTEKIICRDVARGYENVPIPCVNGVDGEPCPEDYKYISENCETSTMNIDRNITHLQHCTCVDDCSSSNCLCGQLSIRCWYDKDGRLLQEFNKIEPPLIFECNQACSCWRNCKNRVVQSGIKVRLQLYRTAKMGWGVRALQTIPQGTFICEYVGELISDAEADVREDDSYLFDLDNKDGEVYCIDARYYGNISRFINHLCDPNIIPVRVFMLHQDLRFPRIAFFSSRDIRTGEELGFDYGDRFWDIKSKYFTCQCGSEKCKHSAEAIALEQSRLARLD
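AlphaScreen detection with an anti-monomethyl H3K9 antibody quantified product after a 2 h room-temperature reaction containing 500 nM biotinylated H3K9 peptide, 20 µM SAM and 20 nM enzyme, which had been preincubated 15 min with compound.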
PI5P4K alpha inh: PI5P4K alpha (human) kinase inhibition | max response, % | AID 652105 | PI5P4Kalpha enzyme, ADP-Glo luminescence, 60 min; hits give low values | hit rate 1.2% among 330,000; active = max response of -50% or lower; inconclusive = between -30% and -50%; inactive = -30% or higher; also: value at the top dose of about 77 µM; % is scaled to controls: 0 for no effect and ±100 for the full control effect
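ADP-Glo luminescence end-point after a 60 min room-temperature kinase reaction. PI5P4Kalpha and substrate in HEPES pH 7.4 buffer with EGTA, 0.1% CHAPS and 5% DMSO; ATP at 5 microM final.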
PLK1 PBD block: blocks phosphopeptide binding to human PLK1 polo-box domain; P53350; hit rate 2.8% among 360,000; Potency, µM, for the others: max response, negative = inhibition, most hits filed as inhibitors; Plk1 PBD binding of FITC phosphopeptide, fluorescence polarization; also: potency is read from the fitted curve at half-maximal effect; series mostly up to about 57 µM; % is scaled to controls: 0 for no effect and ±100 for the full control effect; nearly all actives have a fitted effect of over 65% in size
JMJD2A Tudor: inhibitors of human JMJD2A Tudor domain; AlphaScreen JMJD2A-Tudor / H3K4me3 peptide binding; Potency, µM (top dose mostly 114 µM), inactives show at the highest dose activity change, negative = inhibition, usual class: inhibitors; hit rate 4.4% among 390,000; AID 504339; also: potency is read from the fitted curve at half-maximal effect; % is scaled to controls: 0 for no effect and ±100 for the full control effect; nearly all actives have a fitted effect of over 50% in size
An asterisk follows results filed as active; ? = inconclusive; . = no result shown; [ ] = remark or other dose. Unless noted, calls follow the shape of the dose curve; as a rule, active = well fitted curve in the direction sought with a large enough effect; inconclusive = small, poorly fitted or top-dose-only effect, or another doubt; inactive = no such curve, though single readings can be large; an effect the other way counts as inactive or inconclusive.

SMILES	BAZ2B block	HP1b binding inh	G9a block	PI5P4K alpha inh	PLK1 PBD block	JMJD2A Tudor
Cc1ccc(O)c(-c2cc(-c3ccccc3F)[nH]n2)c1	8%	48%	71%[12.7 µM]	15	1%	5%
O=C(CSC(=S)N1CCCC1)c1cc(Br)cc(Br)c1O	40µM*	?	20µM*	-25	?	?
Cc1ccc(S(=O)(=O)Nc2nnc(C(C)(C)C)s2)cc1	-6%	-2%	4.5µM*	-6	24µM*	-5%
CN(C)c1ccc(NS(=O)(=O)c2cc3c4c(c2)CC(=O)N4CCC3)cc1	45µM*	?	.	-1	-15%	?
Clc1ccc(C2Nc3cccc4cccc(c34)N2)cc1Cl	?	0%	.	-13	?	-12%
Clc1nnc(NC2CCCCC2)c(Cl)c1Cl	.	.	.	3	-4%	.
CC(=O)Nc1ccc(S(=O)(=O)N2CCN(C(C)CCc3ccccc3)CC2)cc1 (configuration not stated)	50µM*	?	7.1µM*	2	-12%	1µM*
CCN(CC)CCCNC(=O)c1ccc(OCC(=O)Nc2ccccc2C(F)(F)F)c(OC)c1	-5%	28%	60%	10	1%	-8%
CCS(=O)(=O)c1ncc(Cl)c(C(=O)Nc2ccc(S(=O)(=O)N3CCC(C)CC3)cc2)n1	-27%[57.1 µM]	3%[57 µM]	45µM*	-20	?	-30%
CC(C)(C)C(=O)Nc1ccc2nc(SCC(=O)N3CCCC3)sc2c1	-16%	91%	-1%[59 µM]	.	.	-2%
O=C(CN1CCN(S(=O)(=O)N2CCOCC2)CC1)Nc1cc(Cl)cc(Cl)c1	-1%	15%	-8%[59 µM]	-4	-11%	-11%
Cc1ccc2nc(-c3cccc(-c4nc5ccc(C)cc5o4)n3)oc2c1	.	?	.	.	.	18µM*
CCOC1=C2[C@H](c3ccccc3)N(S(=O)(=O)c3ccc(C)cc3)C(C(C)(C)C)[C@H]2C(C#N)(C#N)C(C#N)(C#N)C1 (some centres not stated)	.	.	.	-50*	-28%	.
CCOc1ccccc1NC(=O)CN(c1ccc(Cl)cc1)S(C)(=O)=O	-4%	51%	4%	3	-6%	-7%
COc1ccccc1C(=O)NC(=O)COC(=O)c1cccc(OC(F)F)c1	7%	42%	14%[0.501 µM]	-1	4%	-2%
CCOC(=O)C1CCN(C(=O)c2ccc(Br)o2)CC1	-7%	43%	-51%[12.7 µM]	.	0%	-4%
CC1(C)CC(=O)C(CC2CCCCC2=O)C(=O)C1 (configuration not stated)	1%	36%	31%[59 µM]	2	-13%	-20%
[O-]/C(=C(\C(=S)Nc1cccc2ccccc12)[n+]1cccc(CO)c1)c1ccc(Cl)s1	32µM*	-26%	40µM*	3	-11%	?
COc1cccc(C(=O)Nc2nc(-c3nnn(-c4cccc(Cl)c4C)c3C)ns2)c1	-2%	13%	-1%[59 µM]	.	.	-26%
N#Cc1c(N)n[nH]c1Cc1cccc2ccccc12	.	34%	.	.	.	-13%
Cc1c(Cl)cccc1NC(=O)NCc1ccc(F)cc1	-5%	11%	50µM*	-3	-15%	-8%
COc1ccc(N2CCN(C(=O)c3ccc4c(c3)N(Cc3cccc(Cl)c3)C(=O)c3ccccc3S4(=O)=O)CC2)cc1	-18%	-1%	?	.	.	-31%
O=C(NCc1ccc2c(c1)OCO2)C(=O)NC1CCCCC1	-3%	?	?	1	?	50µM*
COc1ccc(CNC(=O)c2ccc(CN3C(=O)C(C)=C(c4ccc(C)cc4)S3(=O)=O)cc2)cc1	-15%	3%	-4%[59 µM]	.	.	-31%
COc1ccc2c(C)c(CC(=O)NCCc3ccccc3)c(=O)oc2c1OC	-2%	18%	0%[59 µM]	.	.	-8%
SMILES	BAZ2B block	HP1b binding inh	G9a block	PI5P4K alpha inh	PLK1 PBD block	JMJD2A Tudor
CC1(C)CC(NC(=O)c2ccccc2)CC(C)(C)N1	13%	5%	15%	-1	9%	7%
COc1cc(NC(=O)c2cnc(N)s2)cc(C(=O)Nc2cccc(C(F)(F)F)c2)c1	20µM*	-14%	?	1	-9%	32µM*
CN1CCN(NC(=O)c2cn(-c3ccccc3)nc2-c2cccs2)CC1	-22%	56%	?	1	?	-10%
COc1ccc(-n2c(=S)[nH]c3cc(C(=O)NCCCN4CCCC4=O)ccc3c2=O)cc1	-5%	35%	?	-6	-1%	-4%
N#Cc1c(=O)c2nc(NCc3ccccc3)ncc2n2ccccc12	?	43%	-21%[12.7 µM]	-29	-2%	50µM*
Cc1ccc(OCCNC(=O)C2CC(=O)N(Cc3ccccc3)C2)cc1 (configuration not stated)	0%	20%	-23%[59 µM]	0	0%	-5%
O=C1[C@@H]2CSC(c3ccc(F)cc3)N2C(=O)N1c1ccc(Cl)cc1 (some centres not stated)	9%	77%	34%[59 µM]	.	.	35%
Cc1ccsc1C1NC(=O)c2c(sc3c2CCN(C)C3)N1 (configuration not stated)	-7%	?	40µM*	-20	-21%	?
COc1ccc(CN2CCCC(C(=O)N3CCc4ccccc4C3)C2)cc1OC (configuration not stated)	89µM*	-7%	?	-1	?	22µM*
CC(=O)Nc1ccc(NC(=O)C2CC(=O)N(Cc3ccco3)C2)cc1 (configuration not stated)	1%	44%	16µM*	2	-5%	-9%
Cc1ccc(C(=O)N/C(=C\c2cccs2)C(=O)NCCCn2ccnc2)cc1C	50µM*	13%	12%	-1	2%	?
COc1ccc(CNC(=O)c2cccc3c(-c4cnn(C)c4)coc23)cc1OC	.	.	.	3	-5%	.
O=C(CS(=O)(=O)c1ccccc1)NCc1ccc(Cl)cc1	-6%	56%	9%	-3	4%	10%
CCCCn1c(=O)[nH]c(=O)c2c1nc(-c1ccc3ccccc3c1)n2CC	-13%	18%	6%	3	-15%	-10%
Clc1cccc(CN2CCCCCC2)c1Cl	?	?	20µM*	-5	-17%	0.71µM*
CCOC(=O)C1CCCN(Cc2ccc(OC)cc2OC)C1 (configuration not stated)	-32%	?	-21%[59 µM]	0	-2%	1.3µM*
COC(=O)c1ccccc1S(=O)(=O)N(CCCN1CCOCC1)Cc1cccs1	50µM*	?	7.9µM*	0	-11%	7.9µM*
O=C(CC1CC2CCC1C2)N1CCN(S(=O)(=O)c2ccccc2F)CC1 (configuration not stated)	16%	33%	6%[59 µM]	0	6%	5%
C#CCOc1c(Br)cc(/C=C2/C(=O)ON=C2C)cc1OCC	?	13%	45µM*	0	4.2µM*	-13%
COc1ccc2oc(C(=O)NCc3cc(OC)c(OC)cc3OC)c(C)c2c1	?	?	?	-2	-13%	35µM*
Cc1ccc(/C=N/NC(=O)Cc2cccn2C)s1	?	0%	?	0	-3%	-13%
